In the library only some 3.7% were active in any assay of this set; here they are far more common.
TbPYK inhibitor: blocks Trypanosoma brucei pyruvate kinase; Q57TT1; TbPYK enzyme, Kinase-Glo Plus ATP luminescence, 45 min; Potency, µM (series often up to 76.8 µM), for the others: at the top dose activity, negative = inhibition, hits mostly inhibitors; 410,000 compounds, 0.12% hits; AID 624173; also: nearly all actives have a fitted effect of over 50% in size
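T. brucei PYK with substrate was exposed to pin-transferred compounds across a concentration series, then started with 130 uM ADP (final). After 45 min at room temperature, Kinase-Glo Plus luminescence was read, normalized and curve-fitted.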
RE007 growth inh: less growth of the S. pombe RE007 Vpr strain. S. pombe RE007 Vpr strain, BacTiter-Glo ATP luminescence, 24 h. Potency, µM (series often up to 92.2 µM), inactives show top-dose activity change, negative = less growth, most hits filed as inhibitors. 360,000 compounds, 0.21% hits; active = well fitted falling curve with a large enough effect; inconclusive = small, poorly fitted or top-dose-only effect; inactive = no such curve, though single readings can be large or run the other way; also: nearly all actives have a fitted effect of over 50% in size
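Fission yeast RE007 carrying one integrated HIV-1 vpr copy, seeded at OD 0.01 in PMG+AL medium with 23 nL pinned compound. Grown 24 h at 30 degrees; viability read by BacTiter-Glo luminescence after 5 min.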
Sm TGR block: S. mansoni TGR enzyme inhibition | Q962Y6 | purified TGR, DTNB reduction, TNB absorbance 405 nm | Potency, µM (titrated, usually from 114 µM), for inactives: at the top dose activity change, negative = inhibition, actives largely listed as inhibitors | 360,000 compounds, 3% hits | AID 485364; also: nearly all actives have a fitted effect of over 60% in size
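First, TGR (20 nM dispensed) and NADPH were mixed with compound. Second, a 15 min room-temperature incubation followed. Third, further NADPH and then DTNB were added to start the reaction. Finally, TNB absorbance was monitored kinetically.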
FMDV antiviral: foot and mouth disease virus antiviral activity. FMDV antiviral cell-based qHTS. Potency, µM (titrated, usually from 57.9 µM), for the others: at the highest dose activity change, negative = inhibition, actives largely listed as inhibitors. 410,000 compounds, 1.2% hits. AID 1159524; calls by dose curve; tested in HEK293T cells; also: read-out not given here; nearly all actives have a fitted effect of over 45% in size
* = called active by the depositor; ? = inconclusive; / = not tested or not shown; [ ] = another dose, or the depositor's remark. Unless noted, calls follow the shape of the dose curve; as a rule, active = well fitted curve in the direction sought with a large enough effect; inconclusive = small, poorly fitted or top-dose-only effect, or another doubt; inactive = no such curve, though single readings can be large; an effect the other way counts as inactive or inconclusive. % is scaled to controls: 0 for no effect and ±100 for the full control effect; potency is read from the fitted curve at half-maximal effect.

SMILES | TbPYK inhibitor | RE007 growth inh | Sm TGR block | FMDV antiviral
O=S(=O)(NC1CCCCCCC1)OCC(Cl)(Cl)Cl | 2.0% | -7.8% | -23.6% | 15.4%
Nc1cc(Cl)ccc1N1CCCCCC1 | -0.5% | -7.0% | 6.31µM* | 9.9%
COc1ccccc1CCNC(=O)C(=O)NCC(c1ccco1)S(=O)(=O)c1ccc(C)cc1 (configuration not stated) | 2.5% | / | 14.1µM* | -24.2%
O=C(C1CCCN(S(=O)(=O)c2cccs2)C1)N1CCN(c2ccccc2F)CC1 (configuration not stated) | -4.4% | / | 7.1% | -14.6%
Cc1cnc(C(=O)O)c[n+]1[O-] | 1.6% | / | / | -4.4%
C/C(=N\N=C(/N)SC1CC(=O)N(c2ccc(Br)cc2)C1=O)c1cccs1 (configuration not stated) | -12.9% | -0.6% | 14.1µM* | 4.5%
Cc1ccc(C#N)c(SCc2nnc(-c3ccc(Cl)cc3)o2)n1 | -8.7% | 1.4% | 4.8% | 20µM*
CCc1c(C#N)c(SCCC(=O)Nc2ccc(F)cc2)nc2c1C(=O)CC(C)(C)C2 | -9.9% | 15.8% | -7.0% | 28.2µM*
COc1cc(/C=C/C(=O)O)cc(S(=O)(=O)NCc2ccco2)c1OC | -12.5% | -3.2% | 31.6µM* | 54.8%
CCOc1ccccc1NC(=O)CSc1nnc(-c2ccco2)n1Cc1ccco1 | 1.0% | 5.2% | 50.1µM* | -11.9%
CC(NC(=O)c1cc(F)ccc1F)c1nnc2n1CCN(Cc1cccs1)CC2 (configuration not stated) | / | / | / | 0.8%
C=CCc1cc(C)ccc1OCCCC(C(=O)OCC)C(=O)OCC | 0.5% | 3.3% | 2.1% | ?
COc1ccc(Cn2c(-c3ccc(OC)cc3)nc3ccccc32)cc1 | -0.4% | -13.0% | -3.7% | -8.8%
Cc1ccc(-c2ccc(CCC(=O)O)o2)cc1 | ? | -14.2% | 12.6µM* | 11.9%
COC(=O)[C@@]1(Cc2ccc(OC)cc2)[C@@H]2C(=CC(=O)[C@H]2CC(=O)C(=O)N2CCCC2)CN1C(=O)c1ccccc1 | 0.6% | -9.9% | ? | 15.8µM*
Cc1ccc(OCC(=O)Nc2cc(-c3cccc(C)c3)nn2-c2ccccc2)cc1 | 0.0% | / | 10.2% | 16.7%
CCn1c(=O)c2cc(C(=O)N3CCN(c4cccc(Cl)c4)CC3)sc2c2ccccc21 | -2.1% | / | 18.4% | ?
CCCCN(CCCC)CCCNC(=O)c1cc(-c2ccc(Cl)s2)nc2ccccc12 | 3.0% | / | -12.4% | -22.1%
CCCn1c(/C=C/c2ccccc2)nc2ccccc21 | -8.8% | -12.4% | -115.7% | 54.1%
Cc1ccc(S(=O)(=O)C(CNC(=O)C(=O)NCc2ccc(Cl)cc2)c2cccs2)cc1 (configuration not stated) | 1.2% | / | 22.4µM* | -8.4%
CCn1ccc2cc(S(=O)(=O)N3CCC(C(=O)NCc4ccc(OC(C)C)cc4)CC3)ccc21 | -1.3% | / | -10.2% | 6.4%
Cc1ccc(NC(=O)/C(=C\c2ccco2)NC(=O)c2ccco2)cc1 | -17.6% | -6.7% | 44.7µM* | 12.5%
CCOC(=O)c1ccccc1NC(=O)c1cc2ccc3cccnc3c2[nH]1 | -9.6% | / | 10.1% | -6.4%
CC(=O)N1CCC[C@H]1C(=O)NCC1Cc2cc(-c3cccc(OC(F)(F)F)c3)ccc2O1 (some centres not stated) | / | / | / | -7.3%
Cc1cc(C)c2c(c1)NC(C(=O)O)C1CC=CC21 (configuration not stated) | ? | -17.7% | 0.631µM* | 0.0%
SMILES | TbPYK inhibitor | RE007 growth inh | Sm TGR block | FMDV antiviral
O=C(NCc1ccc(F)cc1)c1cc(Sc2ccc(F)cc2F)nc2ccccc12 | -4.7% | / | 7.6% | ?
COc1ccc(-c2cc(C(=O)OCC(=O)c3c(N)n(C)c(=O)n(C)c3=O)c3ccccc3n2)cc1 | -1.0% | -13.0% | 0.4% | -14.3%
CCCCn1c(O)c(C(CC)=NCCN2CCCCC2)c(=O)[nH]c1=O | -4.0% | ? | 10µM* | -12.9%
Cc1cccc(N2C(=O)CC(N3CCN(c4cccc(C(F)(F)F)c4)CC3)C2=O)c1 (configuration not stated) | 1.5% | -13.4% | ? | -17.3%
O=C(/C=C/c1ccc(O)c(O)c1)c1ccccc1O | -23.3% | ? | ? | 20.8%
O=C(O)C(=O)Cc1c[nH]c2ccccc12 | -10.5% | 8.4% | 44.7µM* | -3.1%
O=C(COCCOCCOCC(=O)Nc1c(I)cc(I)c(C(=O)O)c1I)Nc1c(I)cc(I)c(C(=O)O)c1I | 5.1% | / | / | /
CCCCc1ccc(NC(=O)N2CCN(c3cc(C)nc4ccccc34)CC2)c(C)c1 | -4.6% | 4.8% | 1.1% | 35.5µM*
CC[n+]1c(C)sc2sc3ccccc3c21 | / | / | -24.2% | /
COc1ccc(C(=O)N2CCC3(CC2)CN(c2ncccn2)C3)cc1 | 5.1% | / | / | -11.2%

Source: PubChem (National Center for Advancing Translational Sciences (NCATS))
